A selection: hits, their analogues and other compounds. The true share with any hit is near 21%.
Shiga inhibitor = Shiga toxin inhibition; 290,000 compounds, 9.2% hits; AID 2315; inhibition, % at 38.7 µM; Vero cells, Shiga toxin protein synthesis inhibition reporter; in the data active = inhibition mostly above about 28%, no sharp cut-off; inactive = mostly below about 43%; note: 0% is about no effect
Pf growth 48h = inhibits P. falciparum growth in the first generation, 48 h | 310,000 compounds, 5.9% hits | Potency, µM (top dose mostly 28.7 µM), for inactives: at the top dose activity change, negative = inhibition, actives largely listed as inhibitors | P. falciparum luciferase growth in erythrocytes, 48 h; note: potency is the fitted concentration of half-maximal effect; % is set by controls: 0 for no effect and ±100 for the full control effect
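Read-out is firefly luciferase luminescence from an integrated reporter in P. falciparum, so falling signal marks reduced parasite growth. Infected erythrocytes were at 2% hematocrit and 0.1% parasitemia (final) in Albumax-supplemented RPMI 1640.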
Pf growth 96h = P. falciparum growth inhibition at 96 hours; Potency, µM (top dose mostly 28.7 µM), for inactives: top-dose activity change, negative = inhibition, usual class: inhibitors; P. falciparum luciferase reporter growth, 96 h; 320,000 compounds, 6.9% hits; note: potency is the fitted concentration of half-maximal effect; % is set by controls: 0 for no effect and ±100 for the full control effect
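P. falciparum expressing integrated firefly luciferase, in erythrocytes at 2% hematocrit, 0.05% parasitemia, incubated with compounds 96 h at 37 C, 5% CO2. Growth inhibition read as loss of luminescence; two-generation exposure targets delayed-death apicoplast inhibitors.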
Cycloheximide cs = affects cycloheximide protein synthesis inhibition readout, counter-screen; max response, %; 300,000 compounds, 12% hits; cell reporter, cycloheximide protein synthesis inhibition counterscreen; in the data active = max response mostly above about 13%, no sharp cut-off; inactive = mostly below about 14%; note: read at 38.3 µM for the half of the compounds with a filed dose; 0% is about no effect
Starred values were filed as active, the others as inactive; [ ] = remark or other dose. Unless noted, calls come from the whole dose curve; as a rule, active = well fitted inhibition curve with a large enough effect; inconclusive = small, poorly fitted or top-dose-only effect, or another doubt; inactive = no such curve, though single readings can be large or run the other way.

`CCc1ccccc1OC[C@@H](O)CN[C@H]1CCCc2ccccc21` gave Pf growth 48h 1.9µM* and Pf growth 96h 1.7µM*.
For COc1ccc(C(=O)/C=C/C(=O)N(CC(=O)NC2CCCCC2)Cc2ccccc2OC)c(O)c1 the results were Shiga inhibitor 25, Pf growth 48h 9.3µM*, Pf growth 96h inconclusive and Cycloheximide cs 4.
`NS(=O)(=O)c1cccc(NC(=O)COC(=O)CCCc2c[nH]c3ccccc23)c1` gave Shiga inhibitor 11, Pf growth 48h 1%, Pf growth 96h 1% and Cycloheximide cs 10.
For COc1ccc(NS(=O)(=O)c2cc(NC(=O)c3cc(=O)c4ccccc4o3)ccc2OC)cc1 the results were Shiga inhibitor 20, Pf growth 48h 8.3µM*, Pf growth 96h inconclusive and Cycloheximide cs 10.
Screening COCCCNC(=S)NNC(=S)Nc1ccc(F)cc1F returned Shiga inhibitor 54*, Pf growth 96h 3% and Cycloheximide cs 44*.
CCOC(=O)c1cnc(-n2nc(C)cc2C)nc1Nc1ccc(C)cc1 was read as Shiga inhibitor 6, Pf growth 48h inconclusive, Pf growth 96h inconclusive and Cycloheximide cs 8.
`CCOC(=O)C1=C(CN2CCN(C(=O)c3ccco3)CC2)NC(=O)NC1c1ccc(C)cc1` (configuration not stated) gave Shiga inhibitor -19, Pf growth 48h 13µM*, Pf growth 96h inconclusive and Cycloheximide cs -2.
Screening COc1cc2cc(CN(CCc3ccccc3C)C(=S)NCCCN(C)C)c(=O)[nH]c2cc1OC returned Shiga inhibitor -14, Pf growth 48h 13µM*, Pf growth 96h inconclusive and Cycloheximide cs -2.
`Cc1nnc(SCC(=O)N2c3ccccc3C(C)(c3ccccc3)CC2(C)C)s1` (configuration not stated) gave Shiga inhibitor -7, Pf growth 48h 10µM*, Pf growth 96h 12µM* and Cycloheximide cs -2.
`COc1ccccc1NC(=S)Nc1ccccn1` gave Shiga inhibitor 13, Pf growth 48h 4%, Pf growth 96h -22% and Cycloheximide cs -1.
Nc1cc(-c2ccco2)no1 was read as Shiga inhibitor 42, Pf growth 48h -8%, Pf growth 96h inconclusive and Cycloheximide cs 16.
`Cc1cc(N/N=C/c2ccc3c(c2)OCO3)nc2ccccc12` gave Shiga inhibitor 79*, Pf growth 48h inconclusive, Pf growth 96h 4.7µM* and Cycloheximide cs 47*.
Cc1nn(CC(=O)OCC(=O)c2ccc(OC(F)F)cc2)c(C)c1[N+](=O)[O-] was read as Pf growth 48h 4% and Pf growth 96h 34%.
Screening CCOc1cc(/C=C2\SC(=N)N(c3nccs3)C2=O)ccc1OCCN1CCOCC1 returned Shiga inhibitor -5, Pf growth 48h inconclusive, Pf growth 96h 4.1µM* and Cycloheximide cs -3.
O=C(NC(=S)Nc1cccc2cc(O)ccc12)c1ccccc1Br was read as Shiga inhibitor 10, Pf growth 48h -26%, Pf growth 96h 13µM* and Cycloheximide cs 6.
`O=C(NCCN1CCCCCC1)C1CCCN1S(=O)(=O)c1cccc2nsnc12` (configuration not stated) gave Shiga inhibitor 15, Pf growth 48h 1.7µM*, Pf growth 96h inconclusive and Cycloheximide cs 2.
Screening O=S(=O)(/N=C(/Nc1nc2ccccc2s1)c1ccccc1)c1ccccc1 returned Pf growth 48h 123% and Pf growth 96h 108%.
Screening Cc1oc(C)c2c(=O)ccc3c(c12)OC(N)=C(C#N)C3c1ccc(F)cc1 (configuration not stated) returned Shiga inhibitor 6, Pf growth 48h 13µM*, Pf growth 96h -2%[5.75 µM] and Cycloheximide cs 9.
O=C(Nc1ccccn1)Nc1cccs1 was read as Shiga inhibitor 38*, Pf growth 96h inconclusive and Cycloheximide cs 36*.
For COc1ccc(S(=O)(=O)N2CCCC(C(=O)NC3CC3)C2)cc1OC (configuration not stated) the results were Pf growth 48h inconclusive and Pf growth 96h 1%.
Screening COc1ccccc1C(=O)Nc1ccc2c(c1)nc1n2CCN(Cc2ccccc2)C1 returned Shiga inhibitor 16, Pf growth 48h inconclusive, Pf growth 96h inconclusive and Cycloheximide cs -2.
Screening CN(C)c1ccc(C(=O)Nc2cccc(S(=O)(=O)N3CCCC3)c2)cc1 returned Pf growth 48h -13% and Pf growth 96h inconclusive.
`COc1cc(OC)cc(C(=O)N[C@@H](CCSC)c2nc3ccccc3[nH]2)c1` gave Shiga inhibitor -18, Pf growth 48h -9%, Pf growth 96h 1% and Cycloheximide cs -7.
For COc1cc(F)ccc1S(=O)(=O)N1CCN(c2ccccc2)CC1 the results were Shiga inhibitor 8, Pf growth 48h 8%, Pf growth 96h inconclusive and Cycloheximide cs -1.

High-throughput results deposited in PubChem BioAssay by National Center for Advancing Translational Sciences (NCATS).
